As a reminder, the AC50 is the concentration giving half of the maximal activity seen.

Each structure is given as a SMILES string. Calls of active or inactive are those of the source. Rule for the calls: active = hit-call score of the fitted dose curve at least 0.9, where 1 is the maximum; inactive = score below 0.9.

Assay [1] in a line: APR_HepG2_CellLoss_72hr: Apredica 72-hour HepG2 Assay for Cell Loss (AID 2282915). To be noted: high-content imaging. In outline:
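HepG2 cells exposed 72 h to compound at 0.39–200 uM (10 concentrations, duplicate) in 0.5% DMSO. Fixed with 3.7% formaldehyde and Hoechst 33342-stained. Imaged at 20x; nuclear count gives cell number, fitted bidirectionally versus DMSO.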

The nature of assay [2]: APR_HepG2_P-H2AX_72hr: Apredica 72-hour HepG2 Assay for H2AX Phosphorylation (AID 2282916).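 Note: phospho-histone H2A.x immunostain intensity per cell marking DNA damage.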 Conditions: imaging, actives raise or lower the signal. In outline: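 Following 72 hr treatment with 0.39–200 uM compound, HepG2 cells were formaldehyde-fixed, permeabilized and stained for phospho-H2A.x; signal was measured by high-content imaging and fitted bidirectionally against DMSO controls.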

Assay [3] in a line: APR_HepG2_MitoMembPot_72hr: Apredica 72-hour HepG2 Assay for Mitochondrial Membrane Potential (AID 2282917). Conditions: imaging, actives raise or lower the signal. In outline: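 HepG2 cells dosed 72 hr with compound at 0.39–200 uM in duplicate, 0.5% v/v DMSO final. Mitochondria stained with 250 nM MitoTracker Red CMXRos for 30 min before formaldehyde fixation, imaged by high-content fluorescence; bidirectional fit versus DMSO.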

Assay [4] can be described thus: APR_HepG2_MitoticArrest_72hr: Apredica 72-hour HepG2 Assay for Mitotic Arrest (AID 2282918). To be noted: high-content imaging, actives raise or lower the signal. In outline:
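High-content imaging of fixed human HepG2 cells after 72 h compound exposure (0.39–200 uM, duplicates, 0.5% DMSO); mitotic arrest scored from phospho-histone H3 and nuclear Hoechst staining relative to DMSO.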

A short description of assay [5]: APR_HepG2_MicrotubuleCSK_72hr: Apredica 72-hour HepG2 Assay for Microtubule CSK Stabilty (AID 2282919). Conditions: HepG2 microtubule cytoskeleton, high-content imaging, actives raise or lower the signal. In short, it runs like this: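 HepG2 cells were exposed 72 hr to compound at 0.39–200 uM in duplicate (0.5% DMSO final), then fixed and permeabilized. Alpha-tubulin immunofluorescence was imaged by high-content microscopy, with bidirectional fitting against DMSO and taxol as positive control.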

Assay [6] in a line: APR_HepG2_P-H2AX_24hr: Apredica 24-hour HepG2 Assay for H2AX Phosphorylation (AID 2282920). To be noted: high-content imaging, actives raise or lower the signal. In outline: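 High-content imaging of phospho-histone H2A.x immunofluorescence, nuclei counterstained with Hoechst 33342, in fixed HepG2 cells. Compounds ran 0.39–200 uM in duplicate for 24 h, final DMSO 0.5%. Signal change fitted both directions against DMSO.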

Assay [7] in a line: APR_HepG2_StressKinase_72hr: Apredica 72-hour HepG2 Assay for Stress Kinase (AID 2282921). Conditions: HepG2 stress kinase (phospho-c-Jun) imaging, actives raise or lower the signal. In outline: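 Fluorescence intensity of Cy3-tagged anti-phospho-c-Jun antibody, quantified per cell from Hoechst-defined nuclei across six images per well, served as the read-out following 72 h exposure (0.39–200 uM, 0.5% v/v DMSO).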

Assay [8] in a line: APR_HepG2_StressKinase_24hr: Apredica 24-hour HepG2 Assay for Stress Kinase (AID 2282922). To be noted: HepG2 stress kinase (phospho-c-Jun) imaging, actives raise or lower the signal. In outline:
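HepG2 cells exposed 24 h to 0.39–200 uM compound in duplicate (0.5% v/v DMSO final). Cells fixed in 3.7% formaldehyde, permeabilized and immunostained for phospho-c-Jun; read by high-content fluorescence imaging, fitted bidirectionally against DMSO.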

Assay [9] in a line: APR_HepG2_p53Act_72hr: Apredica 72-hour HepG2 Assay for p53 Activation (AID 2282923).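 Note: average cellular p53 protein immunofluorescence intensity in HepG2 cells.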 To be noted: high-content imaging, actives raise or lower the signal. In short, it runs like this: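 HepG2 monolayers receive test compounds in duplicate at ten concentrations (0.39 through 200 uM) for 72 hr. They are then formaldehyde-fixed, antibody-labelled for p53, Hoechst-stained and imaged, with activity fitted bidirectionally versus DMSO.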

Assay [10] in a line: APR_HepG2_MitoMass_72hr: Apredica 72-hour HepG2 Assay for Mitochondrial Mass (AID 2282924).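 Note: MitoTracker Red CMXRos stain intensity per cell imaged as mitochondrial mass.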 Conditions: high-content imaging, actives raise or lower the signal. In outline:
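HepG2 cells dosed 72 hr at 0.39–200 uM (0.5% DMSO), in duplicate. MitoTracker Red CMXRos 250 nM loaded 30 min before formaldehyde fixation; high-content fluorescence imaging, bidirectional fit versus DMSO.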

Assay [11] is described as follows: APR_HepG2_NuclearSize_72hr: Apredica 72-hour HepG2 Assay for Nuclear Size (AID 2282925). Conditions: high-content imaging, actives raise or lower the signal. In outline:
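HepG2 cells dosed 72 h at 0.39–200 uM (10 concentrations, duplicate) in 0.5% v/v DMSO final. Fixed, Hoechst 33342-stained nuclei imaged; nuclear diameter measured by automated image analysis. Bidirectional fit versus DMSO.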

The nature of assay [12]: ATG_CRE_CIS: Attagene CIS-FACTORIAL HepG2 Assay for human cAMP Responsive Element (CRE) binding protein 3 (AID 2282926). Conditions: HepG2 CRE cis-reporter, Attagene multiplexed mRNA; actives raise or lower the signal. In outline: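 Multiplexed transcription-unit reporters transfected into HepG2; 24 h dosing; RT-PCR/capillary electrophoresis fluorescence read-out; bidirectional fit vs DMSO.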

For assay [13], the target named is CCAAT/enhancer-binding protein beta (Homo sapiens) (UniProt P17676). Put plainly: ATG_C_EBP_CIS: Attagene CIS-FACTORIAL HepG2 Assay for human CCAAT/Enhancer Binding Protein (C/EBP) beta (AID 2282927). To be noted: HepG2 Attagene cis-factorial transcription factor reporter; actives raise or lower the signal. In outline: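 HepG2 transiently transfected with multiplexed reporter units under cis-regulatory promoters reporting endogenous C/EBPb activity. After 24 h exposure, reporter mRNA assayed by RT-PCR, fluorescent labelling, HpaI digestion and capillary electrophoresis; bidirectional fitting versus DMSO.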

A short description of assay [14]: ATG_DR4_LXR_CIS: Attagene CIS-FACTORIAL HepG2 Assay for human Liver X Receptor (LXR), DR4 submotif (AID 2282929). Conditions: HepG2 Attagene DR4 cis-reporter, mRNA transcription; actives raise or lower the signal. In short, it runs like this: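 The endpoint is DR4-element-driven reporter transcripts after 24 h chemical exposure of transfected HepG2 cells. These were measured via RT-PCR and capillary electrophoresis, and gain or loss of signal was fitted relative to DMSO controls.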

For assay [15], the target named is Aryl hydrocarbon receptor (Homo sapiens) (UniProt P35869). Put plainly: ATG_Ahr_CIS: Attagene CIS-FACTORIAL HepG2 Assay for human Aryl Hydrocarbon Receptor (Ahr) (AID 2282930). To be noted: HepG2 AhR cis-factorial reporter transcription; actives raise or lower the signal. In short, it runs like this:
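HepG2 cells transiently transfected with cis-element-driven multiplexed reporter units; endogenous AhR activity read as reporter mRNA 24 h after dosing, via RT-PCR, 6-FAM labelling, HpaI digestion and capillary electrophoresis. Bidirectional fit relative to DMSO.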

Assay [16] in a line: ATG_AP_1_CIS: Attagene CIS-FACTORIAL HepG2 Assay for human Activator Protein 1 (AP-1) (AID 2282931). To be noted: HepG2 Attagene cis-factorial AP-1 reporter mRNA; actives raise or lower the signal. In short, it runs like this: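 Readout is reporter transcript level from endogenous transcription factor activity, quantified by RT-PCR with fluorescent primer extension and capillary electrophoresis. Transiently transfected HepG2 cells, 24 h exposure. Curves fitted both directions versus DMSO.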

A short description of assay [17]: ATG_AP_2_CIS: Attagene CIS-FACTORIAL HepG2 Assay for human Activator Protein 2 (AP-2) (AID 2282932). To be noted: HepG2 AP-2 cis-reporter, Attagene transcription factor profiling; actives raise or lower the signal. In short, it runs like this:
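Multiplexed mRNA reporter assay in HepG2: cis-regulated units report endogenous factor activity after 24 h treatment. Fluorescence from capillary electrophoresis of RT-PCR products gives the signal, with DMSO as baseline.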

Assay [18] has as its target Retinoic acid receptor alpha (Homo sapiens) (UniProt P10276). The assay can be described thus: ATG_DR5_RAR_CIS: Attagene CIS-FACTORIAL HepG2 Assay for human Retinoic Acid Receptor Alpha (RARE), DR5 submotif (AID 2282934). Conditions: HepG2 Attagene cis-factorial RARE DR5 reporter, mRNA; actives raise or lower the signal. In short, it runs like this: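 HepG2 cells transiently transfected with multiplexed reporter units; DR5 cis-element drives reporter through endogenous transcription factors. After 24 h dosing, reporter mRNA quantified by RT-PCR, fluorescent labeling, HpaI digestion and capillary electrophoresis; bidirectional fitting versus DMSO.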

Assay [19] in a line: ATG_BRE_CIS: Attagene CIS-FACTORIAL HepG2 Assay for human Bone Morphogenetic Protein (BMP) Response Element (BRE) (AID 2282933). To be noted: HepG2 BMP response element reporter, Attagene transcription factor profiling; actives raise or lower the signal. In outline: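 After a 24 h chemical treatment, transiently transfected HepG2 cells were lysed for RNA; reporter transcripts were quantified by fluorescent RT-PCR and capillary electrophoresis, normalised to DMSO.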

Assay [20] is described as follows: ATG_CMV_CIS: Attagene CIS-FACTORIAL HepG2 Assay for human CMV (Internal Marker) (AID 2282928).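 Note: endpoint acts as a background internal control marker rather than a target.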 Conditions: HepG2 CMV promoter reporter, transcription factor profiling; actives raise or lower the signal. In short, it runs like this:
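CMV internal-marker background readout in transiently transfected HepG2 cells bearing cis-regulated reporter units. Reporter mRNA is measured 24 h after dosing by RT-PCR and capillary electrophoresis, with bidirectional fitting against DMSO.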

Aryl hydrocarbon receptor (Homo sapiens), sequence (P35869 whole entry, looked up): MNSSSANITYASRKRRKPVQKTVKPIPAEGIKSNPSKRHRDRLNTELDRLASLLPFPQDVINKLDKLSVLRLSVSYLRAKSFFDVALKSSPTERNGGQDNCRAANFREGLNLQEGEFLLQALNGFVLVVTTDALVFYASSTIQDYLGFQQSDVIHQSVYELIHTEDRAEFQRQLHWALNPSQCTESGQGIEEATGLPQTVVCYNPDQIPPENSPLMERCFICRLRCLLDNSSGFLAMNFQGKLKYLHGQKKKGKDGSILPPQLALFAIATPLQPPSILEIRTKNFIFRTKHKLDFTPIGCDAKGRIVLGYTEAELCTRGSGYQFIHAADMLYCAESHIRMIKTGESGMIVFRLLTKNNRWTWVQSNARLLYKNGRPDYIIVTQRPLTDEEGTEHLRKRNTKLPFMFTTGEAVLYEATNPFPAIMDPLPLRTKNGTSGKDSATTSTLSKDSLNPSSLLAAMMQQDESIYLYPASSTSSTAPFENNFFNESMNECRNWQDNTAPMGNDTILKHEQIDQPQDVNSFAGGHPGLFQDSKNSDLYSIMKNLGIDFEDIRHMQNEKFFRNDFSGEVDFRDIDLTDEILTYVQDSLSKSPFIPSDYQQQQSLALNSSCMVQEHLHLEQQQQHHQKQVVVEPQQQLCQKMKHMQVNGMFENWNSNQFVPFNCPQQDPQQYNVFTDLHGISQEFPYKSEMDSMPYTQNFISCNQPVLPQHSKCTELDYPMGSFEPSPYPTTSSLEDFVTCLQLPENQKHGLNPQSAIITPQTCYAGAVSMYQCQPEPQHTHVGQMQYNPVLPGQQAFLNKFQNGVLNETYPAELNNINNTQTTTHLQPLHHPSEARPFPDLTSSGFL
CCAAT/enhancer-binding protein beta (Homo sapiens), sequence (P17676 whole entry, looked up): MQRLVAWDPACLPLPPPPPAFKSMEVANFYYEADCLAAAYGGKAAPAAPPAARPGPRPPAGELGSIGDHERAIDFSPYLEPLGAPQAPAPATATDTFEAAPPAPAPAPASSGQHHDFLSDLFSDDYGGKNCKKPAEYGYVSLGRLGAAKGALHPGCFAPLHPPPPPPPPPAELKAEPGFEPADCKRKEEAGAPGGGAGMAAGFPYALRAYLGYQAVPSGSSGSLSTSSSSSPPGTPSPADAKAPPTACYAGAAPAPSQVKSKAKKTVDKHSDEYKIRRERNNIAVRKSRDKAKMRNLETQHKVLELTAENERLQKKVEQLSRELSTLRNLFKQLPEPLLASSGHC
Retinoic acid receptor alpha (Homo sapiens), sequence (P10276 whole entry, looked up): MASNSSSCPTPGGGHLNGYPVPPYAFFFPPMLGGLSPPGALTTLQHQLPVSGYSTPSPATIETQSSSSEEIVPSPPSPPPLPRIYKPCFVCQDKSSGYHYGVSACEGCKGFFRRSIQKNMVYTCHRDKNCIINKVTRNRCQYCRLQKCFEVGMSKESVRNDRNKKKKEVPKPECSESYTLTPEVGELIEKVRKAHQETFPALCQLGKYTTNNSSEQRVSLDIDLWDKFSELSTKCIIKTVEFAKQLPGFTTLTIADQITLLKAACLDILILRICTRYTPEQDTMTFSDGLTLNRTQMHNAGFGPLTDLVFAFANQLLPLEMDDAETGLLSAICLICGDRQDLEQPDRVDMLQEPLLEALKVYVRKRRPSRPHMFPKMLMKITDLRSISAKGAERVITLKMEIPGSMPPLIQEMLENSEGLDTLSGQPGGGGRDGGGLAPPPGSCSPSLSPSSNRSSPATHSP

Regarding `NCCO`, the call in assay [1], in assay [2], in assay [3], in [4], in assay [5] and in [6] was inactive. The compound was called inactive in assay [7], in [8], in assay [9], in assay [10], in [11] and in assay [12]. The result in [13], in [14], in assay [15], in assay [16], in [17] and in assay [18] was inactive.

With `Cc1c(C(=O)O)c(O)cc2c1C(=O)c1c(O)c([C@@H]3O[C@H](CO)[C@@H](O)[C@H](O)[C@H]3O)c(O)c(O)c1C2=O`, the compound was classed as inactive in assay [1], in [2], in assay [4], in assay [5], in assay [6] and in assay [7]. Also, the outcome in assay [8], in assay [9], in assay [10], in assay [11], in assay [12] and in assay [13] was inactive. Also, the result in assay [14], in [15], in [16] and in assay [19] was inactive. Also, in [3], the AC50 is 40.9 µM (active).

Take `CCCCCCCCCCCCCCCCCC(=O)O`: the call in assay [1], in assay [2], in [3], in assay [5], in [6] and in assay [7] was inactive. For the same compound, the outcome in assay [8], in assay [9], in assay [10], in [12], in assay [13] and in assay [20] was inactive. The compound was called inactive in [14], in assay [15], in assay [16] and in assay [17]. Moreover, the AC50 in [4] is 49.9 µM (active).

Take `Cc1ccc(Cl)cc1`: the compound was classed as inactive in assay [1], in assay [2], in assay [3], in assay [4], in assay [5] and in [6]. For the same compound, the compound was called inactive in [7], in assay [8], in assay [9], in assay [10], in [12] and in assay [13]. The compound was classed as inactive in assay [20], in assay [14], in assay [15], in [16], in [17] and in [19].

On to `Nc1ccccc1N`, for which the AC50 in [1] is 9.57 µM (active); in assay [2] it was 38.8 µM (active); in assay [4], 14.2 µM (active); in assay [6], 45.8 µM (active); in assay [7] it was 59.9 µM (active); in assay [9] it was 18.9 µM (active). Moreover, the AC50 in assay [10] was 16.2 µM (active); in assay [12] it was 72.5 µM (active); in assay [13], 54.2 µM (active); in [20], 24.2 µM (active); in assay [15], 1.41 µM (active); in assay [16], 15.7 µM (active). The result in assay [3], in assay [5], in assay [8] and in [14] was inactive.

In the case of `CCCCCCCCCCO`, the compound was classed as inactive in assay [1], in assay [2], in [3], in assay [4], in [5] and in [6]. Moreover, the outcome in assay [7], in assay [8], in assay [9], in assay [10], in assay [11] and in assay [13] was inactive. For the same compound, the compound was called inactive in [14], in assay [15], in [16] and in [19]. Moreover, the AC50 in assay [12] was 183 µM (active).

In the case of `O=C(O)CCCCC(=O)O`, the result in assay [1], in [2], in assay [3], in [4], in [5] and in [6] was inactive. The call in assay [7], in [8], in assay [9], in assay [10], in assay [12] and in assay [13] was inactive. Moreover, the outcome in [20], in assay [14], in assay [16] and in [17] was inactive. Also, in [15], the AC50 was 72.5 µM (active).

Values taken from PubChem BioAssay (EPA / NIEHS).
